# Screens deposited in PubChem BioAssay by National Center for Advancing Translational Sciences (NCATS).
# Only some compounds are listed: those with a hit (about 7.6% of all), similar ones and a draw of the others.
# BRCA1 expr act = activators of BRCA1 expression; 380,000 compounds, 1.1% hits; MCF7-BRCA1-FFLuc reporter, luminescence, 48 h; response scale: scaled: vehicle 0%, 10 µM genistein 100%; Potency, µM (series often up to 46.1 µM), without a hit: at the top dose activation, usual class: activators; AID 624202; further: potency means the concentration at half of the fitted maximal effect; nearly all actives have a fitted effect of over 80% in size
#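 First, MCF7-BRCA1-FFLuc cells (2000/well) attach for 2 h; next, compounds are pin-added and incubated 48 h at 37 °C; finally, luciferase reagent is added and luminescence read after 15 min.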
# p53 reactivator = mutant p53 re-activation in reporter cells; AID 504706; H1299 p53-A138V BP100-luciferase reporter, luminescence, 24 h; Potency, µM (doses to about 92.2 µM), inactives show top-dose activity change, positive = activation, hits mostly activators; 320,000 compounds, 0.063% hits; further: potency means the concentration at half of the fitted maximal effect; % of control where 0% means no effect; nearly all actives have a fitted effect of over 45% in size
#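 p53-null H1299 cells stably carrying temperature-sensitive p53-A138V and a BP100-luciferase reporter were pinned with compounds (4-point, 1:5 series) and held 24 hrs at 37 deg C. Luminescence was read 10 min after detection reagent.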
# RORgamma inh = ROR gamma (mouse) transcription inhibition. 310,000 compounds, 5.4% hits. Potency, µM (highest dose often 53.6 µM), for the others: at the top dose activity change, negative = inhibition, most hits filed as inhibitors. Drosophila S2 Gal4-RORgamma UAS-luciferase reporter, 20 h. P51450; further: potency means the concentration at half of the fitted maximal effect; on the % scale 0 is the no-effect control and ±100 the full control effect; nearly all actives have a fitted effect of over 60% in size
# Target sequence (P51450 whole entry, looked up, the tested form may be a part): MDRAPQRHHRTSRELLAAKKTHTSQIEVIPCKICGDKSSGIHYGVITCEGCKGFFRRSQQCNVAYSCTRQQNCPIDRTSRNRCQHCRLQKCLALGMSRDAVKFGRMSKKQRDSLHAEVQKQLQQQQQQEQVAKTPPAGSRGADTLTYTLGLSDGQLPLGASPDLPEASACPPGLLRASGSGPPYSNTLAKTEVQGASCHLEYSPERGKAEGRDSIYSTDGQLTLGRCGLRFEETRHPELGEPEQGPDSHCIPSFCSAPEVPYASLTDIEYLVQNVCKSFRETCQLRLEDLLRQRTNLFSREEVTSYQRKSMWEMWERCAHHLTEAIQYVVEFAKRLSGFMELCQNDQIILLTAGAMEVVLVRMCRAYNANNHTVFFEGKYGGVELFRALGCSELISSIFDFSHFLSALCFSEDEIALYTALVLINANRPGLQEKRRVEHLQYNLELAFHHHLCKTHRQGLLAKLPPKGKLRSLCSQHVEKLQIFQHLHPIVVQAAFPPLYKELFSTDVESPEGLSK
#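 Drosophila Schneider cells stably carrying a metallothionein-driven Gal4 DBD–ROR gamma fusion and a UAS-Photinus luciferase reporter were exposed to compound for 1 hr, then induced with copper sulfate (700 uM final) for 20 hr at ambient temperature before luminescence reading.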
# Gal4-VP16 FLuc = inhibits Gal4-VP16 luciferase reporter, ROR gamma counter-screen; Drosophila S2 Gal4-VP16 UAS-luciferase, luminescence, 20 h; Potency, µM (doses to about 53.6 µM), without a hit: at the highest dose activity, negative = inhibition, usual class: inhibitors; 310,000 compounds, 3.5% hits;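 further: Gal4-VP16 expression switched on by copper sulfate through the metallothionein promoter; potency means the concentration at half of the fitted maximal effect; on the % scale 0 is the no-effect control and ±100 the full control effect; nearly all actives have a fitted effect of over 50% in size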
# Giardia killer = Giardia lamblia killing. activity change, % at 7.66 µM, hits read low. Giardia lamblia trophozoite viability. 340,000 compounds, 0.15% hits; in the data active means activity change below about -80%; inconclusive means between about -30% and that limit;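 further: parasites exposed to compound for two days anaerobically before the ATP read; on the % scale 0 is the no-effect control and ±100 the full control effect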
#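 Trophozoites 100 cells/well + cpd; 48 hrs, 37 deg C, anaerobic. ATPLite 1-Step added, 15-30 min RT, luminescence read (ATP-based viability).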
# ELG1 DNA repair = inhibitors of ELG1-dependent DNA repair in HEK293T cells; HEK293T ELG1-luciferase reporter, luminescence, 16 h; DNA damage induced by 5-fluorouridine; Potency, µM (highest dose often 46.1 µM), for the others: top-dose activity change, negative = inhibition, usual class: inhibitors; 330,000 compounds, 2.3% hits; further: potency means the concentration at half of the fitted maximal effect; on the % scale 0 is the no-effect control and ±100 the full control effect; nearly all actives have a fitted effect of over 55% in size
#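 Step one: seed 2,000 cells per well. Step two: pin-transfer compound or DMSO alongside 5-fluorouridine. Step three: incubate 16 hr, 37 °C, 5% CO2. Step four: add ONE-Glo, wait 30 min, read luminescence.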
# * marks the source's active call; other numbers are inactive results; ? = inconclusive; . = not tested or not shown; [ ] = another dose, or the depositor's remark. Unless noted, the call rests on the fitted dose curve; in most records, active means well fitted curve in the direction sought with a large enough effect; inconclusive means small, poorly fitted or top-dose-only effect, or another doubt; inactive means no such curve, though single readings can be large; an effect the other way counts as inactive or inconclusive.
SMILES,BRCA1 expr act,p53 reactivator,RORgamma inh,Gal4-VP16 FLuc,Giardia killer,ELG1 DNA repair
CCOC(=O)C1CCCN(C(=O)Cn2sc3nc(C)cc(C)c3c2=O)C1 (configuration not stated),-49%,-15%,?,1.8µM*,-14,24%
O=C(O)/C(=C\c1ccco1)NC(=O)c1ccccc1,-13%,-5%,-7%[10 µM],7%,-8,24%
O=C(N=Nc1c(O)[nH]c2ccccc12)c1cccc(S(=O)(=O)N2CCCCC2)c1,-3%,-7%,-20%,-26%,15,11%
CCN(CC(=O)NCc1ccc(F)cc1)C(=O)/C=C/c1cc(OC)ccc1OC,-7%,10%,?,19%,?,8%
CNC(=O)CCc1nc(-c2ccc(C(C)(C)C)cc2)no1,?,9%,0.32µM*,7.1µM*,-1,?
O=S(=O)(Nc1nc2ccccc2nc1NCc1ccco1)c1ccc(F)cc1,-14%,1%,28%,-9%,-2,15µM*
CCOC(=O)c1nnn(-c2nonc2-n2cccc2)c1-c1cccc([N+](=O)[O-])c1,5%,10%,10%,2%,-7,-18%
COc1ccc(-c2csc(NC(=S)NC(=O)c3cccs3)n2)cc1OC,-14%,-4%,4.5µM*,14µM*,-23,21µM*
COc1cccc(S(=O)(=O)NCc2ccc(C(=O)Nc3cccc(Cl)c3)cc2)c1,-73%,-4%,16%,-16%,-4,18µM*
C/C(=N\NC(=O)c1cccc(N/N=C(\C)c2cc(O)ccc2O)c1)c1cc(O)ccc1O,-87%,9%,6.3µM*,?,-9,16µM*
O=C(NC(=S)Nc1ccc(F)c(Cl)c1)C1CC1,6%,0%,5.6µM*,7.1µM*,-10,10%
O[C@@H]1C2CCCC1[C@]1(O)CCCCC1C2 (some centres not stated),-3%,-7%,-14%,-14%,-1,8%
Cc1nc(NCc2ccco2)c2cn[nH]c2n1,0%,.,.,.,?,.
COc1ccccc1C(=O)Nc1nnc(-c2ccc(F)cc2)o1,98%,8%,7.9µM*,11µM*,6,3%
Cc1c(NC(=O)CSc2nnc3c4ccccc4n(CCc4ccccc4)c3n2)c(=O)n(-c2ccccc2)n1C,7%,0%,-1%,11%,-2,?
O=C(CSc1ccccc1)NCc1ccccn1,-2%,13%,-8%,8%,-21,?
COCCNC(=O)CN1C(=O)CSc2cc(S(=O)(=O)N3CCCCCC3)ccc21,0%,.,.,.,34,.
Cc1cc2cc(CNC(=S)Nc3ccc(OC(F)(F)F)cc3)ccc2[nH]1,-6%,11%,18µM*,?,0,-2%
CCCCCC(=O)Nc1cccc(C2=NOC3(C2)C[C@@H](C(N)=O)N(C(=O)Cc2ccc([N+](=O)[O-])cc2)C3)c1 (some centres not stated),-9%,-2%,13%,1%,8,13µM*
Cc1[nH]n(-c2ccccc2)c(=O)c1/C=N/n1c(C)nc2ccccc2c1=O,2%,0%,5.6µM*,?,-10,-5%
O=C(O)c1ccc(NC(=O)c2cn(-c3ccccc3)nc2-c2ccc(Br)cc2)cc1,43%,7%,32%,-28%,-11,3%
C/C(O)=C(\C#N)c1nc2ccccc2[nH]1,-5%,3%,?,14µM*,-2,-6%
CCN(CC)C(=S)SSC(=S)N(CC)CC,0%,.,1.1µM*,1µM*,-24,?
C=CCNc1ncnc2c1[nH]c1ccccc12,-23%,3%,38%,?,-19,?
CSC1=C(C#N)C(c2sccc2C)CC(=O)N1 (configuration not stated),2%,-2%,11%,6%,-14,7%
SMILES,BRCA1 expr act,p53 reactivator,RORgamma inh,Gal4-VP16 FLuc,Giardia killer,ELG1 DNA repair
CC(C)(C)C1CCc2c(C(=O)NNC(=O)/C=C/C(=O)O)csc2C1 (configuration not stated),-4%,-9%,?,14µM*,14,2%
CCC(C)Sc1nc2c(c(=O)[nH]1)C(c1cccs1)C1=C(CCCC1=O)N2 (configuration not stated),-40%,-2%,2%,1%,-10,-25%
CC1=C(C(=O)OCc2ccccc2)C(/C=C/c2ccccc2)NC(=S)N1 (configuration not stated),-84%,-24%,?,5.6µM*,-6,?
COc1ccccc1Nc1ccncc1[N+](=O)[O-],0%,-2%,7%,?,-6,?
COc1ccc2[nH]c(=O)c(CN(Cc3cccs3)C(=S)NCC3CCCO3)cc2c1 (configuration not stated),-10%,-7%,38%,-18%,-12,23µM*
CC[C@@]12C(=O)N(c3cccc(Br)c3)C(=O)N1[C@H](c1ccc(F)cc1)[C@@H]1C(=O)N(C3CCCCC3)C(=O)[C@@H]12,-18%,1%,.,.,9,1%
CCn1cc(C(=O)NCc2ccccn2)c(=O)c2cc(S(=O)(=O)N3CCCCC3)ccc21,.,-5%,0%,-5%,.,?
CC(C)CCNC(=S)Nc1ccccc1F,-9%,19%,7.9µM*,11µM*,13,1%
NNC(=O)c1ccc2nc(-c3ccc(Br)cc3)cn2c1,-78%,16%,11µM*,?,10,?
CC(=O)Nc1ccc(C(=O)Nc2cc(C)on2)cc1,56%,7%,27%,-13%,-8,?
Clc1nc(-c2n[nH]nc2Cl)n[nH]1,16%,10%,-38%,8%[0.365 µM],-13,18%
CC(=O)Nc1ccc(S(=O)(=O)NC2=C(N3CCN(c4ccc(F)cc4)CC3)C(=O)c3ccccc3C2=O)cc1,-92%,-22%,-40%,-10%,12,8.2µM*
COc1cccc(CN(C(=O)c2ccccc2)C2CCS(=O)(=O)C2)c1 (configuration not stated),7%,0%,-9%,20%,-9,18%
COc1ccc(CNc2cc(NCCCO)c([N+](=O)[O-])c3nonc23)cc1,-27%,-5%,-13%,?,12,21µM*
Cc1csc(NC(=O)C2CSC3(C)CCC(=O)N23)n1 (configuration not stated),-19%,-6%,11%,-8%,-20,0%
COc1ccc(CCCc2n[nH]c(=S)n2C)cc1C,0%,0%,5µM*,-3%[10 µM],-1,-17%
Oc1ccc(-c2csc(Nc3ncccn3)n2)cc1O,?,13%,?,?,-2,?
O=C(OCc1cc(=O)n2cc(Br)ccc2n1)c1ccc(Cl)c(S(=O)(=O)NCc2ccccc2)c1,-37%,-6%,?,-21%,-9,?
Cc1[nH]c2ccc(C(C)C)cc2c1CC(=O)O,0%,-3%,10%,-7%,-2,4%
